From PubChem BioAssay come the findings set out here.

Chain of NADPH oxidase 5 (Homo sapiens) (Q96PH1 whole entry, looked up): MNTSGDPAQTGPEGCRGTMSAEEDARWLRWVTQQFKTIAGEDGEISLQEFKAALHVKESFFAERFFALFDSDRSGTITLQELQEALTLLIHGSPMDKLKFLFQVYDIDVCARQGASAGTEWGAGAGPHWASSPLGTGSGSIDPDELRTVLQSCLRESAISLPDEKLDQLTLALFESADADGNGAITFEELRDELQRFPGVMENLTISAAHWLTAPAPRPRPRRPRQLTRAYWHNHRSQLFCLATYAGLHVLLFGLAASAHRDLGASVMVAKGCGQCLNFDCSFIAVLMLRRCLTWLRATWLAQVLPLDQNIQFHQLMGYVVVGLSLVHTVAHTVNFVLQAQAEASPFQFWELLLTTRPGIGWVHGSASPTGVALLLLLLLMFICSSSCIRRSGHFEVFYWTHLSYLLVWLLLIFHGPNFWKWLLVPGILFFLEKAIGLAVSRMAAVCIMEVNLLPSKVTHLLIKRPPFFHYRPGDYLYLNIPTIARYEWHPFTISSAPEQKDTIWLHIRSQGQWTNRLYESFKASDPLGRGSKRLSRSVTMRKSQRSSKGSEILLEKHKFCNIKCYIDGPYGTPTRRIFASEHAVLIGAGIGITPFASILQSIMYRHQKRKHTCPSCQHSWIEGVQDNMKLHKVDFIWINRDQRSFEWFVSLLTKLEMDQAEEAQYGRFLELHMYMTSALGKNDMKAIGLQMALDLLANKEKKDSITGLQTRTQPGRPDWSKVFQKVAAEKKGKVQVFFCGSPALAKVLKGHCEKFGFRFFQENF

This assay has as its target NADPH oxidase 5 (Homo sapiens) (UniProt Q96PH1). As to the kind of experiment: compounds shifting NOX5 Amplex Red fluorescence – cell-based, HEK293-NOX5, NOX inhibitor project, primary screen (AID 1161). As to conditions: HEK293-NOX5, ionomycin, 45 min, higher = more signal.
Turning to `O=C1C[C@]2(c3ccc([N+](=O)[O-])cc3)C(=O)N(Cc3ccccc3)c3cc(CO)ccc3[C@H]2N1CC12CC3CC(CC(C3)C1)C2`, the z-score was 0.664.

Consider `Cc1c(NC(=O)/C(C#N)=C/C=C/c2ccc(N(C)C)cc2)c(=O)n(-c2ccccc2)n1C`, for which the z-score is -0.807.

On to `COCCOC(=O)N1C(=O)[C@@]2(c3ccccc31)[C@H](c1ccc(OCCO)cc1)N1[C@H](c3ccccc3)[C@H](c3ccccc3)OC(=O)[C@H]1[C@@H]2C(=O)Nc1nc2ccccc2s1`, for which the z-score was 1.28.

As for `COCCCNC(=O)[C@@]1(Sc2ccc(C)cc2)CC(=O)N(Cc2cc(C(F)(F)F)cc(C(F)(F)F)c2)[C@@H]1c1ccc(CO)cc1`, the z-score amounted to 0.581.

Consider `CCCC[C@@H]1C[C@H]1[C@@H](NC(=O)c1ccccc1)c1ccc(Cl)cc1`, for which the z-score turned out to be 1.86.

Take `CC(C)C(CO)N1C(=O)[C@]2(C)C3C(=O)OCCC/C=C\[C@H]3OC23C=CCN(c2ccc(Cl)cc2)C(=O)[C@@H]13` (stereo not given in full): the z-score came to 1.69.

In the case of `COC(=O)[C@@]1(Cc2ccc(OC)cc2)[C@H]2c3cc(C(=O)N4CCCC4)n(CCc4cc5ccccc5[nH]4)c3C[C@H]2CN1C(=O)c1ccccc1`, the z-score is -3.28.

As for `CCCC[C@@H]1C[C@H]1[C@@H](NC(=O)c1cccnc1)c1ccc(-c2ccccc2)cc1`, the z-score was 0.353.

As to `[N-]=[N+]=Nc1ccccc1[C@@H]1OC(c2ccc(OCCCO)cc2)=N[C@]1(CCS(=O)(=O)c1ccccc1)C(=O)NCCN1CCOCC1`, the z-score is -1.84.

For `C[C@@H](OCc1ccccc1)C1NC(=O)[C@@]23C(=O)N[C@@H](Cc4ccccc4)C2[C@H](C)[C@@]2(C)O[C@H]2C3/C=C/C/C=C\CNC(=O)CNC1=O` (stereo not given in full), the z-score is 1.56.

In the case of `C=C(CCCC)/C(=C/C[C@@H](OC(=O)c1ccncc1)c1cccc(OCCO)c1)c1cnc2ccccc2c1`, the z-score is -0.509.

For the molecule `CC(=O)n1cc(C(O)C2C=CC3C(=O)N(c4ccccc4)C(=O)C3N2Nc2ccccc2)c2ccccc21` (stereo not given), the z-score is -4.68.

Take `C=CCN1C(=O)[C@]2(CC=C)N=C(c3ccc(OCCCO)cc3)O[C@@H]2c2ccccc21`: the z-score was found to be 1.09.

With `CCOC(=O)C[C@H]1[C@H](OC(=O)Cc2ccc3c(c2)OCO3)[C@@H](NC(=O)C2CCCCC2)c2cc(OCCCO)ccc2N1C(=O)c1ccc2ccccc2n1`, the z-score was -2.62.

Regarding `O=C1O[C@@H](c2ccccc2)[C@@H](c2ccccc2)N2[C@@H](c3ccccc3OCCO)[C@]3(C(=O)Nc4ccc(C#CC5=CCCCC5)cc43)[C@@H](C(=O)NC[C@H](O)c3ccccc3)[C@H]12`, the z-score came to 2.55.

On to `O=C1OCC=C[C@H]2OC34C=CCN(Cn5nnc6ccccc65)C(=O)[C@H]3N(CCCCCCO)C(=O)[C@@H]4[C@@H]12` (stereo not given in full), for which the z-score was found to be 2.24.

Consider `COCCCNC(=O)[C@]1(Cc2ccccc2N=[N+]=[N-])N=C(c2ccc(OCCCO)cc2)O[C@@H]1c1ccccc1N=[N+]=[N-]`, for which the z-score is 1.71.

For the molecule `CC(C)c1ccc(NN2C(C(O)c3ccco3)C=CC3C(=O)N(c4ccccc4)C(=O)C32)cc1` (stereo not given), the z-score is -1.88.

Turning to `Cc1ccc(S[C@]2(C(=O)NCC(C)C)CC(=O)N(Cc3ccccc3Cl)[C@@H]2c2ccc(CO)cc2I)cc1`, the z-score amounted to 1.52.

For `C=CCC(OC(C)=O)[C@@H]1[C@@H](N(Cc2ccc(-c3ccccc3)cc2)C(=O)c2cccc3ccccc23)c2cc(OCCCO)ccc2N1C(=O)Cc1ccc2ccccc2c1` (stereo not given in full), the z-score was -4.09.

Regarding `CC=CC(O)C1C=CC2C(=O)N(C)C(=O)C2N1Nc1ccc([N+](=O)[O-])cc1[N+](=O)[O-]` (stereo not given), the z-score was -1.09.

With `CC(C)(C)OC(=O)CC[C@]1(C(=O)NCCN2CCOCC2)N=C(c2ccc(OCCCO)cc2)O[C@H]1c1ccccc1`, the z-score was 1.42.

In the case of `CCCCC(=C=CC[C@@H](O)c1ccc(OCCO)cc1)C[C@@H](O)COCc1ccccc1`, the z-score is -2.45.

Consider `COC(=O)[C@H](Cc1ccccc1)N1CC(/C=C/C2CC2)=C[C@@H]1[C@@H](O)Cc1ccccc1`, for which the z-score was 0.424.

Regarding `COCCOC(=O)N1C(=O)[C@@]2(c3cc(C#CCC(C(=O)OC)C(=O)OC)ccc31)[C@H](c1ccc(OCCO)cc1)N1[C@H](c3ccccc3)[C@H](c3ccccc3)OC(=O)[C@H]1[C@@H]2C(=O)N1CCN(c2ncccn2)CC1`, the z-score is -4.4.

For the molecule `CN(C)C(=O)[C@]1(CCC(=O)OC(C)(C)C)N=C(c2ccc(OCCCO)cc2)O[C@@H]1c1ccccc1`, the z-score is -0.229.

Take `COCCOC(=O)N1C(=O)[C@@]2(c3cc(C#CC4(O)CCCCCC4)ccc31)[C@H](C(N)=O)[C@H]1C(=O)O[C@H](c3ccccc3)[C@H](c3ccccc3)N1[C@@H]2c1ccccc1OCCO`: the z-score is 0.38.

Turning to `CC(CO)N1C(=O)[C@@H]2C3C(=O)OCCC/C=C\[C@H]3OC23C=CCN(Cn2nnc4ccccc42)C(=O)[C@@H]13` (stereo not given in full), the z-score is 2.03.

Turning to `COC(=O)[C@@]1(Cc2ccc(OC)cc2)[C@H]2c3cc(C(=O)N(C)C)n(CCc4c[nH]c5ccc(O)cc45)c3C[C@H]2CN1C(=O)c1ccccc1`, the z-score stood at 1.14.

Consider `O=c1cccc(-c2cccc(Cl)c2)o1`, for which the z-score is -0.541.

In the case of `O=C1O[C@H](c2ccccc2)[C@H](c2ccccc2)N2[C@H]1[C@@H](C(=O)O)[C@]1(C(=O)Nc3ccccc31)[C@H]2c1ccc(O)cc1`, the z-score is 1.31.

In the case of `COCCOC(=O)N1C(=O)[C@@]2(c3ccccc31)[C@H](C(=O)N1CCN(c3ncccn3)CC1)[C@H]1C(=O)O[C@H](c3ccccc3)[C@H](c3ccccc3)N1[C@@H]2c1ccc(OCCO)cc1`, the z-score was found to be 0.55.

Turning to `CCOC(=O)C1=C[C@@H](c2ccccc2)N(S(=O)(=O)c2ccc(C)cc2)[C@H]1c1cccc(Cl)c1`, the z-score turned out to be 0.0576.

As to `O=C1c2ccccc2[C@](Cc2ccccc2I)(C(=O)NCCN2CCOCC2)[C@H](c2ccc(CO)cc2)N1Cc1ccccc1`, the z-score was 0.665.

As to `O=C(O)[C@H]1C[C@H]2C(=O)N3CCC[C@H]3C(=O)N2[C@H]1c1cccc(OCCO)c1`, the z-score came out at 1.24.
